Experimental data taken from PubChem BioAssay AID1159580 (chemical genetic matrix, 2015).
Screen size: about 5,500 compounds; about 2,000 (36%) were called active. Another 18% or so got no clear call; they are omitted. The list shows a part of the results. Values without a mark were called inactive. Cut-off read from the data, not from the text of the source: active = normalized growth mostly below about 0.91 (no sharp cut-off); inconclusive = no clear call, values can overlap the other calls; inactive = mostly above about 0.92.

Assay: chemical genetic growth profiling, strain panel (AID 1159580);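 note: tested at 20 µM; growth read once vehicle control cultures reached saturation at 30 °C; 1 = growth at the plate median or of vehicle wells; lower values mean less growth of the strain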
Conditions: growth OD
[1] = S. cerevisiae deletion strains, locus YAL013W, strain DEP1, active compounds read low
[2] = S. cerevisiae deletion strains, locus YDR150W, strain NUM1, active compounds read low
[3] = S. cerevisiae deletion strains, locus YJR075W, strain HOC1, active compounds read low
[4] = S. cerevisiae deletion strains, locus YMR263W, strain SAP30, active compounds read low
[5] = S. cerevisiae deletion strains, locus YNL153C, strain GIM3, active compounds read low
[6] = S. cerevisiae deletion strains, locus YNL322C, strain KRE1, active compounds read low
[7] = S. cerevisiae deletion strains, locus YPL055C, strain LGE1, active compounds read low
[8] = S. cerevisiae deletion strains, locus YBR229C, strain ROT2, active compounds read low
[9] = S. cerevisiae deletion strains, locus YDL101C, strain DUN1, active compounds read low
[10] = S. cerevisiae deletion strains, locus YEL061C, strain CIN8, active compounds read low
[11] = S. cerevisiae deletion strains, locus YGR078C, strain PAC10, active compounds read low
[12] = S. cerevisiae deletion strains, locus YHR030C, strain SLT2, active compounds read low
[13] = S. cerevisiae deletion strains, locus YHR087W, strain rtc3, active compounds read low
[14] = S. cerevisiae deletion strains, locus YJR043C, strain POL32, active compounds read low
[15] = S. cerevisiae deletion strains, locus YKL190W, strain CNB1, active compounds read low
[16] = S. cerevisiae deletion strains, locus YLR039C, strain RIC1, active compounds read low
[17] = S. cerevisiae deletion strains, locus YLR058C, strain SHM2 (second series), active compounds read low
[18] = S. cerevisiae deletion strains, locus YLR085C, strain ARP6, active compounds read low
[19] = S. cerevisiae deletion strains, locus YLR262C, strain YPT6, active compounds read low
[20] = S. cerevisiae deletion strains, locus YML094W, strain GIM5, active compounds read low
[21] = S. cerevisiae deletion strains, locus YMR219W, strain ESC1, active compounds read low
[22] = S. cerevisiae deletion strains, locus YNL298W, strain CLA4 (second series), active compounds read low
[23] = S. cerevisiae deletion strains, locus YNR030W, strain Alg12, active compounds read low
[24] = S. cerevisiae deletion strains, locus YOL006C, strain TOP1, active compounds read low
[25] = S. cerevisiae deletion strains, locus YPL241C, strain CIN2, active compounds read low
[26] = S. cerevisiae deletion strains, locus YPR135W, strain CTF4, active compounds read low

For `NC(=O)CCC(N)C(=O)O` (stereo not drawn), the normalized growth [1] was 1.02, the normalized growth (S. cerevisiae deletion strains, locus YAL040C, strain CLN3, active compounds read low) was 0.998 and the normalized growth (S. cerevisiae deletion strains, locus YCL061C, strain MRC1 (second series), active compounds read low) was 1. It also gave a normalized growth [2] of 0.999, a normalized growth (S. cerevisiae deletion strains, locus YDR363W, strain ESC2, active compounds read low) of 1.01 and a normalized growth (S. cerevisiae deletion strains, locus YER002W, strain NOP16, active compounds read low) of 1.02. It also gave a normalized growth (S. cerevisiae deletion strains, locus YGR229C, strain SMI1, active compounds read low) of 1.04, a normalized growth [3] of 1.01 and a normalized growth [4] of 0.997. For the same compound, the normalized growth (S. cerevisiae deletion strains, locus YNL128W, strain TEP1, active compounds read low) was 0.987, the normalized growth [5] was 0.99 and the normalized growth (S. cerevisiae deletion strains, locus YNL175C, strain NOP13, active compounds read low) was 0.996. For the same compound, the normalized growth (S. cerevisiae deletion strains, locus YNL197C, strain WHI3, active compounds read low) was 0.997, the normalized growth (S. cerevisiae deletion strains, locus YNL224C, strain SQS1, active compounds read low) was 0.993 and the normalized growth [6] was 1.01. It also gave a normalized growth (S. cerevisiae deletion strains, locus YOR083W, strain WHI5 (second series), active compounds read low) of 1.01 and a normalized growth [7] of 1.03.

With `BrC12CC3CC(CC(C3)C1)C2` the normalized growth [1] was 1, the normalized growth [8] was 1.02 and the normalized growth [9] was 1.01. It also gave a normalized growth [2] of 0.961, a normalized growth [10] of 1.01 and a normalized growth [11] of 0.997. It also gave a normalized growth [12] of 1.05, a normalized growth [13] of 0.971 and a normalized growth [14] of 1.02. The normalized growth [3] was 1.03, the normalized growth [15] was 1 and the normalized growth [16] was 1.02. For the same compound, the normalized growth [17] was 1.02, the normalized growth [18] was 1.01 and the normalized growth [19] was 1.02. The normalized growth [20] was 0.997, the normalized growth [21] was 1 and the normalized growth [4] was 0.975. It also gave a normalized growth [5] of 1.02, a normalized growth [22] of 0.996 and a normalized growth [6] of 1.01. It also gave a normalized growth [23] of 0.999, a normalized growth [24] of 1.01 and a normalized growth [7] of 1.03. For the same compound, the normalized growth [25] was 1 and the normalized growth [26] was 0.99.

Compound `CC1CC2C(C(O)CC3(C)C2CCC3(O)C(=O)COC(=O)CCC(=O)O)C2(C)C=CC(=O)C=C12` (stereo not drawn) has a normalized growth (S. cerevisiae deletion strains, locus YBR021W, strain FUR4, active compounds read low) of 1.08, a normalized growth [8] of 1 and a normalized growth (S. cerevisiae deletion strains, locus YCL029C, strain bik1, active compounds read low) of 0.97. The normalized growth (S. cerevisiae deletion strains, locus YDL035C, strain GPR1, active compounds read low) was 1.01, the normalized growth (S. cerevisiae deletion strains, locus YDL074C, strain BRE1, active compounds read low) was 1.01 and the normalized growth [9] was 1.01. It also gave a normalized growth (S. cerevisiae deletion strains, locus YDL185W, strain tfp1, active compounds read low) of 0.959, a normalized growth (S. cerevisiae deletion strains, locus YDL192W, strain arf1, active compounds read low) of 0.982 and a normalized growth (S. cerevisiae deletion strains, locus YDR101C, strain arx1, active compounds read low) of 0.993. The normalized growth [2] was 1, the normalized growth (S. cerevisiae deletion strains, locus YDR162C, strain NBP2, active compounds read low) was 1.02 and the normalized growth (S. cerevisiae deletion strains, locus YDR318W, strain mcm21, active compounds read low) was 0.989. For the same compound, the normalized growth (S. cerevisiae deletion strains, locus YDR388W, active compounds read low) was 0.997, the normalized growth (S. cerevisiae deletion strains, locus YDR502C, strain sam2, active compounds read low) was 0.982 and the normalized growth [10] was 1.01. For the same compound, the normalized growth (S. cerevisiae deletion strains, locus YER110C, active compounds read low) was 0.977, the normalized growth (S. cerevisiae deletion strains, locus YER155C, strain BEM2, active compounds read low) was 1.01 and the normalized growth (S. cerevisiae deletion strains, locus YER167W, strain BCK2, active compounds read low) was 1.01. For the same compound, the normalized growth (S. cerevisiae deletion strains, locus YGL078C, strain dbp3, active compounds read low) was 0.984, the normalized growth (S. cerevisiae deletion strains, locus YGL086W, strain mad1, active compounds read low) was 1 and the normalized growth (S. cerevisiae deletion strains, locus YGL248W, strain PDE1, active compounds read low) was 1.01. The normalized growth (S. cerevisiae deletion strains, locus YGR135W, strain pre9, active compounds read low) was 0.982, the normalized growth (S. cerevisiae deletion strains, locus YGR252W, strain gcn5, active compounds read low) was 0.992 and the normalized growth [12] was 0.987. It also gave a normalized growth (S. cerevisiae deletion strains, locus YHR079C, strain IRE1 (second series), active compounds read low) of 0.979, a normalized growth (S. cerevisiae deletion strains, locus YHR094C, strain hxt1, active compounds read low) of 0.994 and a normalized growth (S. cerevisiae deletion strains, locus YHR129C, strain ARP1, active compounds read low) of 0.999. For the same compound, the normalized growth (S. cerevisiae deletion strains, locus YHR200W, strain rpn10, active compounds read low) was 0.987, the normalized growth (S. cerevisiae deletion strains, locus YIL066C, strain RNR3, active compounds read low) was 1.03 and the normalized growth (S. cerevisiae deletion strains, locus YIL073C, strain SPO22, active compounds read low) was 0.973. The normalized growth (S. cerevisiae deletion strains, locus YIL125W, strain kgd1, active compounds read low) was 0.983, the normalized growth (S. cerevisiae deletion strains, locus YIR030C, strain dcg1, active compounds read low) was 0.978 and the normalized growth (S. cerevisiae deletion strains, locus YJL095W, strain BCK1, active compounds read low) was 1.05. It also gave a normalized growth (S. cerevisiae deletion strains, locus YJL134W, strain LCB3, active compounds read low) of 0.999, a normalized growth (S. cerevisiae deletion strains, locus YJL168C, strain set2, active compounds read low) of 0.979 and a normalized growth (S. cerevisiae deletion strains, locus YJL187C, strain SWE1 (second series), active compounds read low) of 1.02. For the same compound, the normalized growth [14] was 1.04, the normalized growth [3] was 1 and the normalized growth (S. cerevisiae deletion strains, locus YKL009W, strain mrt4, active compounds read low) was 0.97. The normalized growth (S. cerevisiae deletion strains, locus YKL068W, active compounds read low) was 0.968, the normalized growth (S. cerevisiae deletion strains, locus YKL085W, strain MDH1 (second series), active compounds read low) was 0.994 and the normalized growth (S. cerevisiae deletion strains, locus YKL085W, strain MDH1, active compounds read low) was 0.994. It also gave a normalized growth (S. cerevisiae deletion strains, locus YKR001C, strain vps1, active compounds read low) of 0.984, a normalized growth [16] of 1.03 and a normalized growth (S. cerevisiae deletion strains, locus YLR058C, strain SHM2, active compounds read low) of 0.999. For the same compound, the normalized growth (S. cerevisiae deletion strains, locus YLR102C, strain apc9, active compounds read low) was 0.991, the normalized growth [19] was 0.98 and the normalized growth (S. cerevisiae deletion strains, locus YLR268W, strain sec22, active compounds read low) was 0.99. The normalized growth (S. cerevisiae deletion strains, locus YLR330W, strain CHS5, active compounds read low) was 0.987, the normalized growth (S. cerevisiae deletion strains, locus YLR342W, strain FKS1 (second series), active compounds read low) was 1.04 and the normalized growth (S. cerevisiae deletion strains, locus YLR371W, strain rom2, active compounds read low) was 0.979. The normalized growth (S. cerevisiae deletion strains, locus YLR418C, strain cdc73, active compounds read low) was 1.02, the normalized growth (S. cerevisiae deletion strains, locus YML016C, strain PPZ1, active compounds read low) was 1.01 and the normalized growth (S. cerevisiae deletion strains, locus YML032C, strain rad52, active compounds read low) was 1. The normalized growth (S. cerevisiae deletion strains, locus YML124C, strain tub3, active compounds read low) was 0.987, the normalized growth (S. cerevisiae deletion strains, locus YMR078C, strain ctf18, active compounds read low) was 0.979 and the normalized growth (S. cerevisiae deletion strains, locus YMR223W, strain ubp8, active compounds read low) was 0.981. For the same compound, the normalized growth [4] was 1.02, the normalized growth (S. cerevisiae deletion strains, locus YMR307W, strain GAS1, active compounds read low) was 1.13 and the normalized growth (S. cerevisiae deletion strains, locus YNL067W, strain RPL9B, active compounds read low) was 1.03. The normalized growth [5] was 1.03, the normalized growth (S. cerevisiae deletion strains, locus YNL233W, strain BNI4, active compounds read low) was 1.04 and the normalized growth (S. cerevisiae deletion strains, locus YNL250W, strain rad50, active compounds read low) was 0.966. For the same compound, the normalized growth (S. cerevisiae deletion strains, locus YNL271C, strain bni1, active compounds read low) was 0.999, the normalized growth (S. cerevisiae deletion strains, locus YNL298W, strain CLA4, active compounds read low) was 0.993 and the normalized growth (S. cerevisiae deletion strains, locus YNL307C, strain MCK1, active compounds read low) was 0.987. It also gave a normalized growth [6] of 1.01, a normalized growth (S. cerevisiae deletion strains, locus YNR052C, strain pop2, active compounds read low) of 0.982 and a normalized growth (S. cerevisiae deletion strains, locus YOL012C, strain htz1) of 0.933. For the same compound, the normalized growth (S. cerevisiae deletion strains, locus YOL147C, strain pex11, active compounds read low) was 0.993, the normalized growth (S. cerevisiae deletion strains, locus YOR061W, strain CKA2, active compounds read low) was 1 and the normalized growth (S. cerevisiae deletion strains, locus YOR069W, strain VPS5, active compounds read low) was 1. It also gave a normalized growth (S. cerevisiae deletion strains, locus YOR136W, strain idh2, active compounds read low) of 0.99, a normalized growth (S. cerevisiae deletion strains, locus YOR144C, strain elg1, active compounds read low) of 1 and a normalized growth (S. cerevisiae deletion strains, locus YOR184W, strain ser1, active compounds read low) of 1.01. The normalized growth (S. cerevisiae deletion strains, locus YOR316C, strain cot1, active compounds read low) was 1, the normalized growth (S. cerevisiae deletion strains, locus YPR119W, strain clb2, active compounds read low) was 0.986 and the normalized growth (S. cerevisiae deletion strains, locus YPR141C, strain kar3, active compounds read low) was 0.972. The normalized growth (S. cerevisiae deletion strains, locus YPR163C, strain tif3, active compounds read low) was 0.985, the normalized growth (S. cerevisiae deletion strains, locus YPR167C, strain met16, active compounds read low) was 0.969 and the normalized growth (S. cerevisiae deletion strains, strain wtn01, active compounds read low) was 0.995. For the same compound, the normalized growth (S. cerevisiae strains, strain wild type, active compounds read low) was 1.01.

In the case of `O=C(Nc1ccc(Cl)cc1Cl)c1cnccn1`, the normalized growth [1] is reported as 0.943, the normalized growth [8] is reported as 0.963 and the normalized growth (S. cerevisiae deletion strains, locus YCL061C, strain MRC1, active compounds read low) is reported as 0.98. For the same compound, the normalized growth [9] was 0.982, the normalized growth (S. cerevisiae deletion strains, locus YDL134C, strain PPH21, active compounds read low) was 0.989 and the normalized growth [2] was 0.989. The normalized growth [10] was 0.95, the normalized growth [11] was 0.991 and the normalized growth [12] was 0.606 (active). For the same compound, the normalized growth [13] was 0.973, the normalized growth [14] was 1.01 and the normalized growth [3] was 1.01. For the same compound, the normalized growth [15] was 0.862 (active), the normalized growth [16] was 0.788 (active) and the normalized growth [17] was 0.975. For the same compound, the normalized growth [18] was 0.656 (active), the normalized growth [19] was 0.87 and the normalized growth [20] was 0.91. For the same compound, the normalized growth [21] was 0.99, the normalized growth [4] was 0.966 and the normalized growth [5] was 0.98. It also gave a normalized growth [22] of 0.911, a normalized growth [6] of 0.986 and a normalized growth [23] of 0.94. The normalized growth [24] was 0.773, the normalized growth [7] was 0.9 and the normalized growth [25] was 0.9. For the same compound, the normalized growth [26] was 0.768.
